The list is not random: actives were taken first. Their share in the collection is about 18%.
TDP1 cell CPT – growth inhibition of DT40 Tdp1-/-;hTDP1 cells with camptothecin (screen for TDP1 inhibitors). chicken DT40 Tdp1-/-;hTDP1 cells + 20 nM CPT, ATP luminescence, 48 h. Potency, µM (highest dose often 46.2 µM), most hits filed as inhibitors. actives 12% (n = 420,000); further: nearly all actives have a fitted effect of over 55% in size
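Chicken DT40 Tdp1-/- cells stably complemented with human TDP1 were seeded at 400 cells/well in medium containing 20 nM camptothecin, exposed to pin-transferred compounds, and grown at 37 °C for at least 48 hr. Viability was read as ATP luminescence.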
VDR inh – vitamin D3 receptor (human) inhibition | P11473 | actives 0.93% (n = 400,000) | VDR-SRC2-3 peptide fluorescence polarization, 2 h | AID 504847 | Potency, µM, actives largely listed as inhibitors
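Signal is fluorescence polarization, reporting how far test compounds block the interaction of VDR with the SRC2-3 coregulator peptide after a 2 h room-temperature incubation.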
KAT2A inh – GCN5L2 (KAT2A) acetyltransferase inhibition | GCN5L2 HAT assay, ThioGlo1 CoA-SH fluorescence | Potency, µM (titrated, usually from 58.9 µM), usual class: inhibitors | actives 0.21% (n = 390,000)
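Compounds, pin-transferred from DMSO stocks, meet 20nM GCN5L2 for 15 min before the reaction begins with H3(1-25) peptide (75uM) and acetyl-CoA (70uM). Thiol-reactive ThioGlo1 reports CoA release over 20 min at room temperature.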
PLK1 PBD block – inhibitors of human PLK1 polo-box domain binding; Potency, µM, usual class: inhibitors; actives 2.8% (n = 360,000); P53350; Plk1 PBD binding of FITC phosphopeptide, fluorescence polarization; AID 720504; further: series mostly up to about 57 µM; nearly all actives have a fitted effect of over 65% in size
TDP1 cell noCPT – qHTS for Inhibitors of human tyrosyl-DNA phosphodiesterase 1 (TDP1): qHTS in cells in absence of CPT | DT40 Tdp1-/- hTDP1 cells, no CPT, ATP luminescence, 48 h | Potency, µM (doses to about 46.2 µM), most hits filed as inhibitors | actives 15% (n = 420,000); further: nearly all actives have a fitted effect of over 55% in size
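Stably hTDP1-transfected Tdp1-null chicken DT40 cells were treated with library compounds minus camptothecin and grown for at least 48 hr at 37 °C, after which cellular ATP was quantified by luminescence.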
TDP1 inh – inhibitors of human tyrosyl-DNA phosphodiesterase TDP1; actives 0.28% (n = 350,000); Potency, µM (highest dose often 130 µM), usual class: inhibitors; recombinant TDP1, AlphaScreen DNA substrate cleavage; AID 485290; further: nearly all actives have a fitted effect of over 40% in size
Target sequence (Q9NUW8 whole entry, looked up): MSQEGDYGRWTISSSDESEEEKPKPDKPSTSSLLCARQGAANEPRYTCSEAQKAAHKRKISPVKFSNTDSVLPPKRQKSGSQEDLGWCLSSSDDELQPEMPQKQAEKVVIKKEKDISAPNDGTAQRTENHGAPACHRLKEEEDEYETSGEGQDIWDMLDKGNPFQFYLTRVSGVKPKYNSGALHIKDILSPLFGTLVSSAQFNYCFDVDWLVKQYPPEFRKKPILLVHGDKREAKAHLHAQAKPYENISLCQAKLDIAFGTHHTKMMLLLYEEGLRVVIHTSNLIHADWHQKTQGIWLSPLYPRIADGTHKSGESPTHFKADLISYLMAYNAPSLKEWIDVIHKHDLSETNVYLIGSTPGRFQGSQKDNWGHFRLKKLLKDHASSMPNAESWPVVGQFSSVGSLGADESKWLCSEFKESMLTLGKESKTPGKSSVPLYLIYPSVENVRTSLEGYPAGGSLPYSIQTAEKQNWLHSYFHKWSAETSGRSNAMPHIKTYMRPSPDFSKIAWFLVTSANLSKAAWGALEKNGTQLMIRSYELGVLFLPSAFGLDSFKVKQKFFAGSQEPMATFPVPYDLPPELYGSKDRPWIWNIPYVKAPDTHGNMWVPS
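Enzyme-compound mixtures sat 15 min at room temperature, followed by a 5 min reaction with 15 nM final substrate and 10 min with AlphaScreen beads. Recombinant human Tdp1 was used at 1 nM final.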
Hits are given with their value; i = inactive; ? = inconclusive; nt = not tested or not shown; [ ] = remark or other dose. The call rests on the fitted dose curve; in most records, active means well fitted curve in the direction sought with a large enough effect; inconclusive means small, poorly fitted or top-dose-only effect, or another doubt; inactive means no such curve, though single readings can be large; an effect the other way counts as inactive or inconclusive.

SMILES | TDP1 cell CPT | VDR inh | KAT2A inh | PLK1 PBD block | TDP1 cell noCPT | TDP1 inh
Cc1ccc(NC(=O)CCCNC(=O)c2ccc(Cl)cc2)c(O)c1 | i | i | i | i | i | i
O=[N+]([O-])c1ccc2nc(/C=C/c3ccc(Cl)cc3)[nH]c2c1 | 21µM | i | i | i | 18µM | i
CCCC(=O)Nc1nc(C)c(-c2csc(Nc3cc(OC)ccc3OC)n2)s1 | 4.61µM | i | i | i | 6.51µM | i
Cc1ccc(S(=O)(=O)c2cc3c(=O)n4cccc(C)c4nc3n(CC3CCCO3)c2=N)cc1C (stereo not given) | 5.8µM | i | i | i | 6.51µM | i
O=c1c2ccccc2n(Cc2ccccc2Cl)c(=O)n1CCc1ccccc1 | ? | i | i | nt | ? | i
CCN(c1ccccc1)c1nnc(NC(=O)Nc2ccccc2F)s1 | ? | i | i | nt | 2.6µM | i
COc1ccc(C(=O)NCC2Cc3cc(F)cc(-c4cncnc4)c3O2)cc1 (stereo not given) | i | nt | nt | nt | i | nt
C/C(=N\NC(=O)c1ccncc1)c1cccnc1 | i | i | i | i | i | i
CCCn1c(SCC(=O)N(C)C2CCS(=O)(=O)C2)nc2sc3c(c2c1=O)CCC3 (stereo not given) | ? | i | i | i | ? | i
C/C(=N/NS(=O)(=O)c1ccc(Br)cc1)c1cccc(NC(=O)C2CC2)c1 | i | nt | nt | i | i | nt
O=C(Nc1ccc(OCCO)cc1)c1csc([C@@H]2O[C@H](CO)[C@H](O)[C@H](O)[C@H]2O)n1 | i | nt | nt | i | i | nt
CCOc1ccc(OCC)c(NC(=O)C2CCN(S(=O)(=O)c3cccnc3)CC2)c1 | i | i | i | i | i | i
CCOCCCn1c(SCC(=O)Nc2ccccc2Cl)nc2c(oc3ccccc32)c1=O | ? | i | i | nt | 7.31µM | i
CCOc1cc(/C=C2/SC(=Nc3ccccc3)N(Cc3cccnc3)C2=O)ccc1OCC#N | 16µM | i | i | i | 23µM | i
Cc1ccc(N2C(=O)c3sc4nnc(C)c(=O)n4c3C2=O)cc1 | i | i | i | i | i | i
Cc1ccc(NC(=O)CCNS(=O)(=O)c2ccccc2)c(C(=O)c2ccccc2)c1 | 21µM | i | i | i | ? | i
CN(C)CC/C=C1\c2cc(Cl)ccc2Sc2cc(F)c(F)cc21 | ? | i | nt | i | 23µM | nt
c1cncc(Nc2c3ccccc3nc3ccccc23)c1 | ? | i | i | i | 15µM | nt
COC(=O)C1=CN(CCOC23CC4CC(CC(C4)C2)C3)C=C(C(=O)OC)C1c1ccsc1 | ? | i | i | i | 11.6µM | nt
CCCC(=O)N1CCC1(C)C(=O)Nc1ccc(OC)c(OC)c1 (stereo not given) | i | nt | nt | i | i | nt
S=c1[nH]c(-c2ccccc2)cn1/N=C/c1cccs1 | i | i | i | i | 8.2µM | i
O=C(NCCCc1nc2ccccc2n1Cc1ccccc1Cl)c1ccco1 | 29µM | i | i | nt | 16µM | i
CN(C)C(=O)COC(=O)c1ccccc1NC(=O)c1ccco1 | i | i | i | i | i | i
O=C(Nc1ccc2c(c1)OCO2)c1cc(-c2ccccc2Cl)on1 | i | i | i | i | i | i
COc1ccccc1NNC(=O)C(O)(c1ccccc1OC)c1ccccc1OC | 18.4µM | i | i | i | 23.1µM | i
SMILES | TDP1 cell CPT | VDR inh | KAT2A inh | PLK1 PBD block | TDP1 cell noCPT | TDP1 inh
COc1ccc(CC(N)c2csc(Nc3ncccn3)n2)cc1 (stereo not given) | 4.61µM | nt | nt | i | 6.51µM | nt
Cc1ccc(CSC2=NCCN2S(=O)(=O)c2ccc(C)cc2)cc1 | 23.1µM | nt | nt | i | ? | nt
CCC1CCc2c(sc3ncnc(N4CCOCC4)c23)C1 (stereo not given) | ? | i | i | i | 18µM | i
COc1ccc(O)c(-c2nc3ccccc3c(=O)n2Cc2ccccc2)c1 | nt | nt | nt | nt | nt | i
O=C(COC(=O)c1ccccc1C(=O)c1ccccc1)Nc1ccc(SC(F)F)cc1 | ? | i | i | i | ? | i
COc1ccc(-n2c(C)cc(/C=C3\C(=N)N4N=C(CC(=O)N5CCOCC5)SC4=NC3=O)c2C)c(OC)c1 | ? | i | ? | i | ? | i
CCN(CC)c1ccc(/C=C(\C#N)C(=O)c2ccc(Br)cc2)cc1 | ? | i | i | i | ? | i
C[C@@H]1/C=C\CC(=O)OC[C@H](C)C(=O)N[C@@H](Cc2ccccc2)C(=O)OC1 | nt | nt | nt | nt | nt | i[21 µM]
CCCCN(CC)C(=O)CSc1c2c(nc3ccc(Cl)cc13)CCCC2 | 7.31µM | ? | i | nt | 16.4µM | i
CC(C)OC(=O)[C@H]1O[C@H](CCCCOCc2ccccc2)[C@@H](C)[C@H]2O[C@H]21 | nt | i | nt | nt | nt | i
O=C(Nc1ccc2ccccc2c1)c1cccc2ccccc12 | ? | i | nt | i | ? | nt
COc1ccc(CNC(=O)CN(c2ccccc2OC)S(=O)(=O)c2cccs2)cc1 | 16.4µM | i | i | i | ? | i
CCC(C)NCCOCCOc1ccc(Cl)c(C)c1C (stereo not given) | 14.6µM | i | i | i | 13µM | i
Cc1nc2cccnc2n1-c1cccc(C(=O)N2CCN(c3cccc(Cl)c3)CC2)c1 | 4.11µM | i | i | nt | 4.61µM | i
CCOc1ccc2ccccc2c1/C=N/NC(=O)CNC(=O)c1ccccc1F | i | i | i | i | ? | i
COc1ccc(C(C)=O)cc1CSc1ccc2c(c1)OCCO2 | i | i | i | ? | i | i
COc1ccc2ccccc2c1CNCc1ccc(C)cc1 | ? | i | i | i | ? | i
S=c1[nH]nc(C2CCCCC2)n1/N=C/c1c(Cl)cccc1Cl | ? | i | i | 30µM | i | nt
O=C(NCCNC(=O)c1cc(OCC(F)(F)F)ccc1OCC(F)(F)F)Nc1cccc(C(F)(F)F)c1 | ? | i | i | i | ? | i
O=C(CNC(=O)c1ccccc1)OCC(=O)c1cccc2ccccc12 | ? | i | nt | nt | ? | i
O=c1c(-c2cccc(Cl)c2)nc2cncnc2n1Cc1ccccc1Cl | i | i | i | nt | i | nt
CC(C)(C)N1C(=O)c2ccccc2NC(=O)N1Cc1ccccc1 | i | i | i | i | i | i
CC(=Cc1ccccc1)C(=O)c1ccccc1 | ? | nt | nt | i | ? | nt
O=C(CCCn1c(=O)c2cccn2c2cccnc21)NCCc1ccc(Cl)cc1 | 21µM | i | ? | i | 23µM | i
Cc1ccccc1C(=O)NNC(=O)CSc1nc(-c2ccccc2)cc(=O)[nH]1 | i | i | i | i | ? | i
